# From the supplement of paper PMC8728848
# About 410 targets per protein were measured; listed, in parts, are those with the strongest signals and a random draw of the rest.
# Experiments:
# Assay in all cases: glycan array binding signal (z-score within array); higher = stronger binding
# Settings in all cases: glycan notation: IUPAC condensed, linker removed
# [1] = target: Fuc(a1-2)Gal(b1-3)GlcNAc(b1-2)Man(a1-3)[Fuc(a1-2)Gal(b1-3)GlcNAc(b1-2)Man(a1-6)]Man(b1-4)GlcNAc(b1-4)GlcNAc
# Summary of the method: (§1)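 Glycan array data came from 3228 arrays in the Consortium for Functional Glycomics database, and only arrays with an available protein sequence were kept. Glycan names were put into IUPAC-condensed notation, and columns mapping to the same glycan were averaged. The binding signal is a within-array Z-score, averaged across arrays of one protein sequence run at different concentrations or buffers and across linkers. A negative Z-score can be read as non-binding.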
# Fuc(a1-2)Gal(b1-4)Glc = target: Fuc(a1-2)Gal(b1-4)Glc
# Summary of the method: as §1
# [2] = target: Fuc(a1-2)Gal(b1-4)GlcNAc(b1-3)[Fuc(a1-2)Gal(b1-4)GlcNAc(b1-6)]GalNAc
# Summary of the method: as §1
# [3] = target: Fuc(a1-2)Gal6S(b1-3)GlcNAc6S
# Summary of the method: as §1
# [4] = target: Fuc(a1-2)[Gal(a1-3)]Gal(b1-4)[Fuc(a1-3)]GlcNAc
# Summary of the method: as §1
# [5] = target: Fuc(a1-2)[GalNAc(a1-3)]Gal(b1-3)GlcNAc(b1-3)GalNAc
# Summary of the method: as §1
# [6] = target: Fuc(a1-2)[GalNAc(a1-3)]Gal(b1-4)Glc
# Summary of the method: as §1
# [7] = target: Fuc(a1-2)[GalNAc(a1-4)]Gal(b1-4)GlcNAc
# Summary of the method: as §1
# [8] = target: Fuc(a1-3)[Gal(b1-4)]GlcNAc(b1-6)GalNAc
# Summary of the method: as §1
# [9] = target: Gal(b1-4)GlcNAc(b1-2)Man(a1-3)[Gal(b1-4)GlcNAc(b1-2)Man(a1-6)]Man(b1-4)GlcNAc(b1-4)[Fuc(a1-6)]GlcNAc
# Summary of the method: as §1
# [10] = target: Gal(b1-4)GlcNAc(b1-2)Man(a1-3)[GlcNAc(b1-4)][Gal(b1-4)GlcNAc(b1-2)Man(a1-6)]Man(b1-4)GlcNAc(b1-4)GlcNAc
# Summary of the method: as §1
# [11] = target: Gal(b1-4)GlcNAc(b1-2)[Gal(b1-4)GlcNAc(b1-6)]Man(a1-6)[GlcNAc(b1-4)][Gal(b1-4)GlcNAc(b1-2)Man(a1-3)]Man(b1-4)GlcNAc(b1-4)GlcNAc
# Summary of the method: as §1
# [12] = target: Gal(b1-4)GlcNAc(b1-3)Gal(b1-4)GlcNAc(b1-2)[Gal(b1-4)GlcNAc(b1-3)Gal(b1-4)GlcNAc(b1-6)]Man(a1-6)[Gal(b1-4)GlcNAc(b1-3)Gal(b1-4)GlcNAc(b1-2)Man(a1-3)]Man(b1-4)GlcNAc(b1-4)GlcNAc
# Summary of the method: as §1
# [13] = target: Gal(b1-4)GlcNAc(b1-3)Gal(b1-4)GlcNAc(b1-3)Gal(b1-4)GlcNAc
# Summary of the method: as §1
# [14] = target: Gal(b1-4)GlcNAc(b1-3)Gal(b1-4)GlcNAc(b1-3)Gal(b1-4)GlcNAc(b1-3)Gal(b1-4)GlcNAc(b1-2)Man(a1-3)[Gal(b1-4)GlcNAc(b1-3)Gal(b1-4)GlcNAc(b1-3)Gal(b1-4)GlcNAc(b1-3)Gal(b1-4)GlcNAc(b1-2)Man(a1-6)]Man(b1-4)GlcNAc(b1-4)[Fuc(a1-6)]GlcNAc
# Summary of the method: as §1
# [15] = target: Gal(b1-4)GlcNAc(b1-3)[Gal(b1-4)GlcNAc(b1-6)]Gal(b1-4)GlcNAc
# Summary of the method: as §1
# [16] = target: Gal(b1-4)GlcNAc(b1-3)[GlcNAc(b1-6)]Gal(b1-4)GlcNAc
# Summary of the method: as §1
# [17] = target: GalNAc(b1-3)Gal(a1-4)Gal(b1-4)GlcNAc
# Summary of the method: as §1
# GlcA(b1-6)Gal = target: GlcA(b1-6)Gal
# Summary of the method: as §1
# [18] = target: GlcNAc(b1-3)Gal(b1-3)GalNAc
# Summary of the method: as §1
# [19] = target: GlcNAc(b1-3)Gal(b1-4)GlcNAc(b1-3)Gal(b1-4)GlcNAc(b1-2)Man(a1-3)[GlcNAc(b1-3)Gal(b1-4)GlcNAc(b1-3)Gal(b1-4)GlcNAc(b1-2)Man(a1-6)]Man(b1-4)GlcNAc(b1-4)GlcNAc
# Summary of the method: as §1
# [20] = target: GlcNAc(b1-3)Gal(b1-4)GlcNAc(b1-3)Gal(b1-4)GlcNAc(b1-3)Gal(b1-4)GlcNAc(b1-2)[GlcNAc(b1-3)Gal(b1-4)GlcNAc(b1-3)Gal(b1-4)GlcNAc(b1-3)Gal(b1-4)GlcNAc(b1-6)]Man(a1-6)[GlcNAc(b1-3)Gal(b1-4)GlcNAc(b1-3)Gal(b1-4)GlcNAc(b1-3)Gal(b1-4)GlcNAc(b1-2)Man(a1-3)]Man(b1-4)GlcNAc(b1-4)[Fuc(a1-6)]GlcNAc
# Summary of the method: as §1
# [21] = target: GlcNAc(b1-4)GlcNAc(b1-4)GlcNAc(b1-4)GlcNAc(b1-4)GlcNAc(b1-4)GlcNAc
# Summary of the method: as §1
# [22] = target: Man(a1-3)[Man(a1-6)]Man(a1-6)[Man(a1-3)]Man
# Summary of the method: as §1
# [23] = target: Neu5Ac(a2-3)Gal(b1-4)GlcNAc(b1-2)Man
# Summary of the method: as §1
# [24] = target: Neu5Ac(a2-3)Gal(b1-4)GlcNAc(b1-3)Gal(b1-3)GlcNAc
# Summary of the method: as §1
# [25] = target: Neu5Ac(a2-3)Gal(b1-4)GlcNAc(b1-3)Gal(b1-4)GlcNAc(b1-3)Gal(b1-4)GlcNAc
# Summary of the method: as §1
# [26] = target: Neu5Ac(a2-3)Gal(b1-4)GlcNAc(b1-3)Gal(b1-4)GlcNAc(b1-3)GalNAc
# Summary of the method: as §1
# [27] = target: Neu5Ac(a2-3)Gal(b1-4)[Fuc(a1-3)]GlcNAc(b1-6)[Neu5Ac(a2-3)Gal(b1-3)]GalNAc
# Summary of the method: as §1
# [28] = target: Neu5Ac(a2-6)Gal(b1-4)GlcNAc(b1-3)Gal(b1-4)GlcNAc(b1-6)[Gal(b1-3)]GalNAc
# Summary of the method: as §1
# [29] = target: Neu5Ac(a2-6)Gal(b1-4)GlcNAc(b1-6)GalNAc
# Summary of the method: as §1
# [30] = target: Neu5Ac(a2-8)Neu5Ac(a2-8)Neu5Ac(a2-3)Gal(b1-4)Glc
# Summary of the method: as §1
# [31] = target: Neu5Ac(b2-6)Gal(b1-4)GlcNAc
# Summary of the method: as §1
# [32] = target: Neu5Ac9Ac(a2-3)Gal(b1-3)GlcNAc
# Summary of the method: as §1
# [33] = target: Neu5Gc(a2-3)Gal(b1-4)[Fuc(a1-3)]GlcNAc
# Summary of the method: as §1
# Neu5Gc(a2-6)GalNAc = target: Neu5Gc(a2-6)GalNAc
# Summary of the method: as §1
binder,measurement,setting,value
truncCC1G-10077 (Coprinopsis cinerea) (protein) MHHHHHHHHPLPSPGPGWVLIQNGGTGKFLCSTPSGDIGTADGPETVYDYSVQWRFIQREYTGVYHVVNRATGAYLRQIGTSMPSIGLAEENDDELKDWWMLETYDNSEIGLASIISRWTGNVLDHYGGVSVQALDNNTENSYRSWAIIPARDWLTSFSLVNGQGGLCLAAQYAREETRLSTTANVNDFHAQWVFRKPSGSSGYTIQNKYNNHYVGGTSARWELVVCCNKYFGIRNTSTQKYLAIEDGQVTFQDQDMTDRKQCWELCSGRATDTSGNDYDLIYMDDDLLEVMIPWVGDKQGDLKHYIEKRATKKPPKDKGGWQLPAAGLIKKPKFNDIRQLLQELIEQWEWDVVNEEREQIQTLVSIDEAEARRLLGRRPHPDIVAAYQRSRSSTLFRIDRQGYFNIAGDRYVNIQGQYGDDSYFHIALPVGVRFGREQIRRFLRDSLDRSTSVTITPTTCKPPSGGPDYNRDPDSDGDNSWIKWTIAVVGTSAIKHSEL,glycan array binding signal (z-score),[1],3.72
same,glycan array binding signal (z-score),Fuc(a1-2)Gal(b1-4)Glc,-0.216
same,glycan array binding signal (z-score),[2],2.81
same,glycan array binding signal (z-score),[3],0.519
same,glycan array binding signal (z-score),[4],1.66
same,glycan array binding signal (z-score),[5],3.65
same,glycan array binding signal (z-score),[6],-0.829
same,glycan array binding signal (z-score),[7],-0.664
same,glycan array binding signal (z-score),[8],3.46
same,glycan array binding signal (z-score),[9],3.13
same,glycan array binding signal (z-score),[10],0.359
same,glycan array binding signal (z-score),[11],-0.119
same,glycan array binding signal (z-score),[12],3.74
same,glycan array binding signal (z-score),[13],-0.532
same,glycan array binding signal (z-score),[14],0.374
same,glycan array binding signal (z-score),[15],-0.821
same,glycan array binding signal (z-score),[16],-1.04
same,glycan array binding signal (z-score),[17],-0.242
same,glycan array binding signal (z-score),GlcA(b1-6)Gal,4.61
same,glycan array binding signal (z-score),[18],-0.15
same,glycan array binding signal (z-score),[19],1.17
same,glycan array binding signal (z-score),[20],0.218
same,glycan array binding signal (z-score),[21],-0.144
same,glycan array binding signal (z-score),[22],0.384
same,glycan array binding signal (z-score),[23],2.91
same,glycan array binding signal (z-score),[24],-0.855
same,glycan array binding signal (z-score),[25],-1.07
same,glycan array binding signal (z-score),[26],0.244
same,glycan array binding signal (z-score),[27],3.72
same,glycan array binding signal (z-score),[28],0.521
same,glycan array binding signal (z-score),[29],3.21
same,glycan array binding signal (z-score),[30],0.249
same,glycan array binding signal (z-score),[31],-1.25
same,glycan array binding signal (z-score),[32],-1.02
same,glycan array binding signal (z-score),[33],3.02
same,glycan array binding signal (z-score),Neu5Gc(a2-6)GalNAc,-0.873
